# Reference: PubChem BioAssay (NCI)
# This is part of a sample that, as a whole, favours compounds with a hit. Of some 79,000 tested, about 15% had one in any assay. Values without a mark were called inactive. Active and inactive are the calls of the source. Cut-off read from the data, not from the text of the source: active = growth inhibition above about 70%; inactive = the rest.
# Experiment: NCI Yeast Anticancer Drug Screen. Data for the mec2-1 strain (AID 157)
# Settings: S. cerevisiae mec2-1 strain, at 50.0 µM, stronger effect = higher value
# How it was run: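 Strain: mec2-1 (DNA repair/cell cycle alteration). Compound exposure, then growth measured; inhibition expressed relative to vehicle.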
row,SMILES,growth inhibition [%]
1,COC1=C(C(C2=C(OC)CC(C)(C)CC2=O)c2ccc3c(c2)OCO3)C(=O)CC(C)(C)C1,7.7
2,Nc1nc2ccccc2[nH]1,-0.3
3,O=C(c1cccc(C(F)(F)F)c1)c1ccccc1Cc1ccccc1,13.9
4,Cc1ccc(-c2cc(=O)c3cc(C)c(C)c(C(=O)O)c3o2)cc1C,20.6
5,Cc1[nH]n(-c2ccccc2)c(=S)c1C(=O)c1ccccc1,1.05
6,O=C(O)c1ccccc1C(=O)Cc1ccccc1,-19
7,COc1ccc2c3c(ccc2c1)C1CC(=O)CC1CC3 (stereo not given),-11.2
8,NS(=O)(=O)c1ccc(NC(=O)CCl)cc1,-6.8
9,Cc1nc(Nc2ccccc2Cl)sc1C(=O)CC(=O)C(N)=O,20.9
10,CC1(COC(=O)C2(C)CO2)CO1 (stereo not given),9.95
11,CC1(C)[C@@H]2C[C@H]1C(Cc1cccc(C[C@H]3c4cc(-c5ccccn5)ncc4[C@H]4C[C@@H]3C4(C)C)c1)c1cc(-c3ccccn3)ncc12 (stereo not given in full),-14.7
12,C/C(=N\O)c1ccc2[nH]c(C)cc(=O)c2c1,5.7
13,O=C(O)c1ccccc1CC(C(=O)O)C(=O)O,4.05
14,COc1ccc2c(c1)c(CO)c(CO)c[n+]2[O-],3.1
15,CC(C)CCCC(C)C1CCC2C3CCC4Cc5c(c6ccccc6n5C)CC4(C)C3CCC12C (stereo not given),35
16,C=CCc1cc(C(Cc2ccccc2)NC(C)C)cc(OCc2ccccc2)c1OCc1ccccc1 (stereo not given),11.5
17,CN(C)CCSC(CO)c1ccccc1 (stereo not given),-13.4
18,CCc1nc2c([nH]1)c(=O)n(C)c(=O)n2C,-4.6
19,O=C1CCC(C(=O)O)N1 (stereo not given),4.7
20,CC(=O)NNC(=S)/N=C\c1c(O)[nH]c(=O)[nH]c1=O,-30.1
21,O=c1c2cc([N+](=O)[O-])ccc2n2n1CCCC2,9.45
22,CCOC(=O)CNC(=O)C(Cc1ccccc1)NC(=O)CNC(=O)OCc1ccccc1 (stereo not given),8.6
23,Cc1ccc(C)c2c1C(=O)c1ccccc1C2(O)C#Cc1ccccc1 (stereo not given),1.45
24,O=C1NC2(c3ccccc3)CCCCC2O1 (stereo not given),-3.05
25,CC1OC1P(=O)(O)O (stereo not given),-5.9

# Experiment: NCI Yeast Anticancer Drug Screen. Data for the sgs1 mgt1 strain (AID 161);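 note: 0% = growth of cultures given vehicle only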
# Settings: S. cerevisiae sgs1 mgt1 strain, at 50.0 µM, stronger effect = higher value
# How it was run: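 Genetically altered yeast, compound exposure, growth inhibition relative to vehicle.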
row,SMILES,growth inhibition
1,O=[N+]([O-])c1cccc(/C=C/C=C/c2ccc(Cl)c(Cl)c2)c1,30.3%
2,COC1/C=C\OC2(C)Oc3c(C)c(O)c4c(O)c(c5[nH]cnc5c4c3C2=O)NC(=O)/C(C)=C\C=C\C(C)C(O)C(C)C(O)C(C)C(OC(C)=O)C1C (stereo not given),24%
3,COc1cc(/C=C/C=C2\CC(C)C/C(=C\C=C\c3ccc(O)c(OC)c3)C2=O)ccc1O (stereo not given),6.05%
4,Cc1cccc(C)c1NC(=O)CCC(=O)NC(N)=NC#N,-25.7%
5,CCCc1nc2ccccc2c(=O)n1/N=C/c1ccc(Cl)cc1,-0.4%
6,C=CCN(CC=C)C(=O)C(=C)C,-5.5%
7,O=C(Cc1nc(-c2ccccc2)cc(=O)n1-c1ccccc1Cl)c1ccncc1,-6.3%
8,COc1ccc(/C=N/NC(=O)CCCCCCCCC(=O)N/N=C/c2ccc(OC)c(OC)c2)cc1OC,-23.4%
9,CCC(CC)=C(c1ccc(C)cc1)c1ccc(C)cc1,-1.9%
10,CN(C)/C=C/c1ccnc2c1C(=O)c1ccccc1C2=O,73.3% (active)
11,CCN1C(=O)c2ccccc2C1=O,-5.25%
12,CN(C(=O)c1ccccc1)C1CCCC(=O)CC1 (stereo not given),8.25%
13,COc1ccc(C(CCOS(=O)(=O)c2ccc(Br)cc2)(c2ccc(OC)cc2)c2ccc(OC)cc2)cc1,-13.1%
14,O=C(O)c1cc(C(=O)Nc2cccc3ccccc23)c(C(=O)O)cc1C(=O)Nc1cccc2ccccc12,17.6%
15,C(=NCCSSCCN=Cc1ccccc1)c1ccccc1,18.6%
16,COC1=C(C(C2=C(OC)CC(C)(C)CC2=O)c2ccc3c(c2)OCO3)C(=O)CC(C)(C)C1,-9.05%
17,Nc1nc2ccccc2[nH]1,-17.7%
18,O=C(c1cccc(C(F)(F)F)c1)c1ccccc1Cc1ccccc1,12.2%
19,Cc1ccc(-c2cc(=O)c3cc(C)c(C)c(C(=O)O)c3o2)cc1C,30.5%
20,Cc1[nH]n(-c2ccccc2)c(=S)c1C(=O)c1ccccc1,2.55%

row,SMILES,growth inhibition
1,O=C(O)c1ccccc1C(=O)Cc1ccccc1,-6.7%
2,COc1ccc2c3c(ccc2c1)C1CC(=O)CC1CC3 (stereo not given),54.8%
3,NS(=O)(=O)c1ccc(NC(=O)CCl)cc1,-1.9%
4,Cc1nc(Nc2ccccc2Cl)sc1C(=O)CC(=O)C(N)=O,39.4%
5,CC1(COC(=O)C2(C)CO2)CO1 (stereo not given),-6.1%
6,CC1(C)[C@@H]2C[C@H]1C(Cc1cccc(C[C@H]3c4cc(-c5ccccn5)ncc4[C@H]4C[C@@H]3C4(C)C)c1)c1cc(-c3ccccn3)ncc12 (stereo not given in full),4.95%
7,C/C(=N\O)c1ccc2[nH]c(C)cc(=O)c2c1,-5.45%
8,O=C(O)c1ccccc1CC(C(=O)O)C(=O)O,3%
9,COc1ccc2c(c1)c(CO)c(CO)c[n+]2[O-],16%
10,CC(C)CCCC(C)C1CCC2C3CCC4Cc5c(c6ccccc6n5C)CC4(C)C3CCC12C (stereo not given),-5.75%
11,C=CCc1cc(C(Cc2ccccc2)NC(C)C)cc(OCc2ccccc2)c1OCc1ccccc1 (stereo not given),16.9%
12,CN(C)CCSC(CO)c1ccccc1 (stereo not given),2.85%
13,CCc1nc2c([nH]1)c(=O)n(C)c(=O)n2C,11.6%
14,O=C1CCC(C(=O)O)N1 (stereo not given),-20.9%
15,CC(=O)NNC(=S)/N=C\c1c(O)[nH]c(=O)[nH]c1=O,-15.4%
16,O=c1c2cc([N+](=O)[O-])ccc2n2n1CCCC2,-13.8%
17,CCOC(=O)CNC(=O)C(Cc1ccccc1)NC(=O)CNC(=O)OCc1ccccc1 (stereo not given),15.5%
18,Cc1ccc(C)c2c1C(=O)c1ccccc1C2(O)C#Cc1ccccc1 (stereo not given),29.4%
19,O=C1NC2(c3ccccc3)CCCCC2O1 (stereo not given),-5.95%
20,CC1OC1P(=O)(O)O (stereo not given),-4.55%
